Measured values published in PubChem BioAssay (NCATS).
“And” between values parts separate entries of the source, which are not always exact repeats. Identical values can stand only once. Inconclusive results are not listed. Some structures have more than one record in an assay (separate samples or runs), and their calls can disagree. The source made the active and inactive calls. Unless noted, calls follow the shape of the dose curve; as a rule, active = well fitted curve in the direction sought with a large enough effect; inconclusive = small, poorly fitted or top-dose-only effect, or another doubt; inactive = no such curve, though single readings can be large; an effect the other way counts as inactive or inconclusive.

Key:
[1] = target: Luciferin 4-monooxygenase (Photinus pyralis) (UniProt P08659); assay: Biochemical firefly luciferase enzyme assay for NPC (AID 624030);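 also: purified P. pyralis luciferase at 10 nM with luciferin and ATP substrate; 0% = DMSO and -100% = full luciferase inhibition by PTC124 control; nearly all actives have a fitted effect of over 70% in size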
Method in brief: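 Direct inhibition of firefly luciferase enzyme (10 nM final, 50 mM Tris Acetate) assessed by luminescence within 5 minutes. Percent activity scaled between DMSO and PTC124 positive control, with concentration-effect curves classified by fit quality and response.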

[2] = S16 Schwann cell viability assay (CellTiter-Glo assay) (AID 624031); also: nearly all actives have a fitted effect of over 70% in size; also: potency is read from the fitted curve at half-maximal effect
Method in brief: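 Native S16 Schwann cells (rat), serum-containing medium, overnight attachment then 24 h drug exposure at 37 °C/5% CO2. CellTiter-Glo ATP signal; normalized to cell-free and vehicle wells.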

[3] = S16 Schwann cell PMP22 intronic element firefly luciferase assay (AID 624032); also: nearly all actives have a fitted effect of over 30% in size; also: potency is read from the fitted curve at half-maximal effect
Method in brief: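 Luciferase reporter of PMP22 intronic-element expression in stably transfected S16 rat Schwann cells, read by ONE-Glo luminescence after 24 h compound exposure at 37 C. Activity scaled between DMSO (0%) and positive-control PTC124; concentration-effect curves quality-classified.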

[4] = target: Glutaminase kidney isoform, mitochondrial (Homo sapiens) (UniProt O94925); assay: qHTS for Inhibitors of Glutaminase (GLS): LOPAC Validation (AID 624146); also: nearly all actives have a fitted effect of over 60% in size; also: potency is read from the fitted curve at half-maximal effect
Method in brief: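 Two-point fluorescence kinetic (t0, 30 min RT) for hKGA; glutamate detected via glutamate oxidase–HRP–Amplex Red. Substrate: 1 mM L-glutamine solution; buffer 45 mM KH2PO4, pH 8.2.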

[5] = qHTS of Trypanosoma Brucei Inhibitors: LOPAC Validation (AID 624147); also: 0% is about no effect
Method in brief: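 In this concentration-response screen, enzyme-free wells defined baseline while DMSO plates tracked drift. Each reaction combined TbPYK, substrate, compound and 130 uM ADP for 45 min at room temperature. Kinase-Glo Plus luminescence gave the signal.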

[6] = qHTS of Nrf2 Activators: LOPAC Validation (AID 624149); also: 0% is about no effect
Method in brief: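 AREc32_Fluc cells, 1000/well, OPTI-MEM + 5% FBS, o/n 37 deg C 5% CO2; compound pin-transfer, 24 hr 37 deg C; Steady-Glo 30 min RT, luminescence read.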

[7] = HTS Assay for Allosteric Antagonists of the Human D2 Dopamine Receptor: Hit Validation in HTRF (AID 624455); also: % is scaled to controls: 0 for no effect and ±100 for the full control effect
Method in brief: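 HTRF read-out; cells stably expressing D1 receptor; hits scored for inhibition of D1-mediated response. Primary screen: calcium flux, force-coupled inducible Hek293 Trex D2 line, antagonism vs EC80 dopamine.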

[8] = qHTS for Inhibitors of the vitamin D receptor (VDR): Hit Validation using a Texas Red Assay (AID 602201); conditions: VDR coregulator binding, Texas Red fluorescence polarization; agonist-bound VDR ligand-binding domain; also: potency is read from the fitted curve at half-maximal effect
Method in brief: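 After a 2-hour room-temperature incubation, polarization of Texas-Red emission was read (Ex 595 nm/Em 615 nm). Final mix contained 7 nM Texas Red, 1.5 uM VDR-LBD and LG19078.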

[9] = S16 Schwann cell PMP22 intronic element beta-lactamase assay (AID 624044; calls by dose curve; also: nearly all actives have a fitted effect of over 15% in size; also: potency is read from the fitted curve at half-maximal effect)
Method in brief: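 Beta-lactamase reporter under a PMP22 intronic regulatory element in stable S16 rat Schwann cells; 24 h compound exposure. 460 nm blue signal normalized between DMSO (0%) and potassium clavulanate, with 535 nm FRET tracking viability; curves classed by r2 and response.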

[10] = qHTS assay for small molecule agonists of the antioxidant response element (ARE) signaling pathway (AID 651741; active = well fitted activation curve with a large enough effect in the signal ratio; the % refers to the signal ratio; also: potency is read from the fitted curve at half-maximal effect; as to activation: % of control where 0% means no effect)
Method in brief: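 Agonist activity is measured as ARE-driven beta-lactamase expression in a stable HepG2 reporter line, using 16 h compound treatment at 37 C and a FRET substrate fluorescence readout after 2 h.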

[11] = qHTS assay for small molecule activators of the p53 signaling pathway (AID 651743; active = well fitted activation curve with a large enough effect in the signal ratio, not every such curve was filed as active; the % refers to the signal ratio; also: % of control where 0% means no effect); conditions: HCT-116 p53RE-bla, beta-lactamase FRET ratio, 16 h; stronger effect = higher value
Method in brief: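 A beta-lactamase reporter under p53 response element control, stably carried by HCT-116 cells, reported pathway activation. Test compounds were applied for 16 hours at 37 C, and fluorescence was measured 2 hours after adding the B/G FRET substrate.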

[12] = qHTS assay for small molecule activators of the nuclear factor-kappa B (NF-kB) signaling pathway (AID 651749; active = well fitted activation curve with a large enough effect in the signal ratio; the % refers to the signal ratio; also: % of control where 0% means no effect); conditions: NF-kB-bla ME-180 cells, beta-lactamase FRET ratio, 16 h; stronger effect = higher value
Method in brief: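 FRET-based beta-lactamase detection in ME-180 cells reports NF-kB response-element-driven transcription following overnight (16 hr) compound treatment.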

[13] = Cytotoxicity counterscreen for NFkB agonists and antagonists (AID 624476);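 also: potency is read from the fitted curve at half-maximal effect; cells exposed to compound for 48 hours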
[14] = qHTS Assay for Identification of Small Molecule Agonists for NFkB Signaling Pathway. (AID 624478);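 also: compounds tested together with TNF alpha at its EC50 of 10 pM; 0% is about no effect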
Method in brief: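 Read-out: 460/530 nm emission at 405 nm excitation after 2 h LiveBLAzer loading; ME-180 NFkB-bla reporter cells exposed 5 h at 37 C to compounds with 10 pM TNF alpha final.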

[15] = qHTS Assay for Identification of Small Molecule Antagonists for NFkB Signaling Pathway. (AID 624479; calls by dose curve;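 also: pathway stimulated with TNF alpha; potency is read from the fitted curve at half-maximal effect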)
[16] = Cell Proliferation Assay against the TMD8 Cell Line (AID 651645); conditions: TMD8 DLBCL cell line proliferation/viability; at 46.1 µM (top of the series) unless noted;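 also: cells exposed to compound for 48 h before reading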
Method in brief: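 TMD8 cells, 500/well in RPMI with 5% FBS, dosed immediately and grown 48 h at 37 C, 5% CO2. CellTiter-Glo luminescence normalised to DMSO 100% and 9.2 uM bortezomib (final) 0%.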

[17] = Cell Proliferation Assay against the HBL1 Cell Line (AID 651646); conditions: HBL1 DLBCL cells; at 46.1 µM (top of the series) unless noted;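 also: cells exposed to compound for 48 h before reading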
Method in brief: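 CellTiter-Glo luminescence after 48 h compound exposure at 37C gives percent activity, with DMSO as 100% and 9.2 uM bortezomib final as 0%. Cells: 500 log-phase HBL1 per well, RPMI plus 5% FBS.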

[18] = qHTS assay for small molecule disruptors of the mitochondrial membrane potential - 1 hr assay (AID 651754; calls by dose curve; also: potency is read from the fitted curve at half-maximal effect; nearly all actives have a fitted effect of over 35% in size)
Method in brief: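 Read-out: dye fluorescence at 490 nm ex/535 nm em (monomers) and 540 nm ex/590 nm em (aggregates) in HepG2 cells. Compound exposure 1 hr at 37C, followed by 30 min dye loading.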

Sequence of Luciferin 4-monooxygenase (Photinus pyralis) (P08659 whole entry, looked up): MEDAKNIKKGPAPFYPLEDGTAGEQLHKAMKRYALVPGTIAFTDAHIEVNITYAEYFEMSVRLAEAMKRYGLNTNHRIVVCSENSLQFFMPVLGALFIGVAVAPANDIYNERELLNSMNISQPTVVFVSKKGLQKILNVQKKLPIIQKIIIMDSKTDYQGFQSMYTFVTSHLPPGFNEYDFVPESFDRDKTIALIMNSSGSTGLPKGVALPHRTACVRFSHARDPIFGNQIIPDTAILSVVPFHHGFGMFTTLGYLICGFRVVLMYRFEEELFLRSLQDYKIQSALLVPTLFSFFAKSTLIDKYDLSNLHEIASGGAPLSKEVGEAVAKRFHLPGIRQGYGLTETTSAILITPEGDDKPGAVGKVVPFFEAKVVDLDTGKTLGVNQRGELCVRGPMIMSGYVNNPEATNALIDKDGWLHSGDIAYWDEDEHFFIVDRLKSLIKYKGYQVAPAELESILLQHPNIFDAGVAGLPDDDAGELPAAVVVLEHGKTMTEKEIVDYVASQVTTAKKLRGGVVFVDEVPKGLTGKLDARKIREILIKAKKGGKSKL
Sequence of Glutaminase kidney isoform, mitochondrial (Homo sapiens) (O94925 whole entry, looked up, canonical isoform): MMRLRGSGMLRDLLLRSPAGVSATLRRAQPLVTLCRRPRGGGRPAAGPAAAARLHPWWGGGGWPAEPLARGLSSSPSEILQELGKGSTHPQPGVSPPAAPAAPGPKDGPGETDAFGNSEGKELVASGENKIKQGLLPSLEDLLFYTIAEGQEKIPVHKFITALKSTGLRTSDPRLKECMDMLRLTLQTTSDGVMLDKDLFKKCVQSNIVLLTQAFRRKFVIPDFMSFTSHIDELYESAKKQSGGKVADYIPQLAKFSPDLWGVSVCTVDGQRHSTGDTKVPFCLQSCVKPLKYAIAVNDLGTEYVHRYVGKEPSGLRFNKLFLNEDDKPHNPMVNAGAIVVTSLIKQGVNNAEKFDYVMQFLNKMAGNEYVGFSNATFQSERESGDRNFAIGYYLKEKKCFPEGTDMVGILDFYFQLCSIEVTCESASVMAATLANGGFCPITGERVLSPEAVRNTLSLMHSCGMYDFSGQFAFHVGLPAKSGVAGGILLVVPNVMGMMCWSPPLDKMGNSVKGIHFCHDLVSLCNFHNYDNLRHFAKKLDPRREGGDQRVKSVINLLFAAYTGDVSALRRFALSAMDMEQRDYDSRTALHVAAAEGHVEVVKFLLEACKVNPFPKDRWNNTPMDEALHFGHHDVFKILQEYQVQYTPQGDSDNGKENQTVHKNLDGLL

CCN1CCC[C@H]1CNC(=O)c1cc(S(N)(=O)=O)ccc1OC
inactive: Potency [1] | Potency [2] | Potency [3] | Potency [4] | outcome [5] | outcome [6] | outcome [7]

CC(=O)Oc1cc2c(s1)CCN(C(C(=O)C1CC1)c1ccccc1F)C2 (centres undefined)
inactive: Potency [1]

CC(C)NCC(O)COc1cccc2[nH]ccc12 (centres undefined)
inactive: Potency [1] | Potency [2] | Potency [3] | Potency [4] | outcome [5] | outcome [7]

CCN(CC)CCOC(=O)c1ccc(N)cc1
inactive: Potency [1] | Potency [2] | Potency [3] | Potency [4] | outcome [5] | outcome [6] | outcome [7]

CC(=O)CCCCn1c(=O)c2c(ncn2C)n(C)c1=O
inactive: Potency [1] | Potency [2] | Potency [3] | Potency [4] | outcome [5] | outcome [6]

CC1(C)CCC2=C(O1)c1ccccc1C(=O)C2=O
active: Potency [8] 14.1 µM
inactive: outcome [5] | outcome [6] | outcome [7]

O=c1[nH]cnc2c1ncn2[C@H]1CC[C@@H](CO)O1
inactive: Potency [1] | Potency [2] | Potency [3] | Potency [9] | Potency [10]

O=C1NC(=O)C(c2ccccc2)(c2ccccc2)N1
34.4 µM (active) and inactive: Potency [10]
inactive: Potency [1] | Potency [2] | Potency [3] | Potency [4] | outcome [5] | outcome [6] | outcome [7]

CCN(CC)CCNC(=O)c1ccc(N)cc1
inactive: Potency [1] | Potency [2] | Potency [3] | Potency [4] | outcome [5] | outcome [6] | outcome [7]

CC1(C)O[C@H]2C[C@@H]3[C@H]4CCC5=CC(=O)C=C[C@]5(C)[C@@]4(F)[C@@H](O)C[C@]3(C)[C@]2(C(=O)CO)O1
inactive: Potency [1] | Potency [2] | Potency [3] | Potency [9]

O=C1NCC2(CCN(CCc3ccccc3)CC2)O1
inactive: Potency [1] | Potency [2] | Potency [3] | Potency [9] | outcome [5] | outcome [6] | outcome [7]

NC[C@@H]1O[C@@H](O[C@H]2[C@@H](O)[C@H](O[C@@H]3[C@@H](O)[C@@H](N)C[C@H](N)[C@H]3O[C@H]3O[C@H](CN)[C@@H](O)[C@@H](O)[C@H]3N)O[C@H]2CO)[C@H](N)[C@@H](O)[C@@H]1O
inactive: Potency [1]

Cc1cnc(C(=O)O)c[n+]1[O-]
inactive: Potency [1] | Potency [2] | Potency [3]

CCCCCN(C)CCC(O)(P(=O)(O)O)P(=O)(O)O
inactive: Potency [1] | Potency [2] | Potency [3] | Potency [9] | Potency [4] | outcome [5] | outcome [6] | outcome [7]

CN(C)CCC(c1ccccc1)c1ccccn1 (centres undefined)
inactive: Potency [1] | Potency [2] | Potency [3] | Potency [4] | outcome [5] | outcome [6] | outcome [7] | activation [11] 1.39% | activation [12] -0.458%
active: Potency [10] 37.6 µM

CC(C)(C)c1ccc(C(O)CCCN2CCC(C(O)(c3ccccc3)c3ccccc3)CC2)cc1 (centres undefined)
active: Potency [2] 16.1 µM
inactive: Potency [1] | Potency [3] | Potency [4] | outcome [5] | outcome [7]

Cc1cccc(C)c1OCC(C)N (centres undefined)
inactive: Potency [1] | Potency [2] | Potency [3] | Potency [4] | outcome [5] | outcome [6] | outcome [7]

CCOC(=O)O[C@]1(C(=O)OCCl)CC[C@@H]2[C@H]3CCC4=CC(=O)C=C[C@]4(C)[C@@H]3[C@@H](O)C[C@@]21C
inactive: Potency [1] | Potency [2] | Potency [3] | Potency [9]

CN1[C@@H]2CCC[C@@H]1CC(NC(=O)c1nn(C)c3ccccc13)C2 (some centres undefined)
inactive: Potency [1]

NCCS
inactive: Potency [1] | Potency [2] | Potency [3] | Potency [4] | outcome [5] | outcome [6] | outcome [7]

CC1=C(/C=C/C(C)=C/C=C/C(C)=C/C(=O)Nc2ccc(O)cc2)C(C)(C)CCC1
active: Potency [3] 4.05 µM | Potency [9] 11.2 µM | Potency [4] 12.6 µM | Potency [13] 20.9 µM | Potency [15] 21.1 µM | Potency [18] 15 µM
inactive: Potency [1] | Potency [2] | outcome [5] | outcome [6] | outcome [7] | outcome [14]
0.102%: viability, percent of control [17]
7.34%: viability (% of control) [16]

CN1C[C@H]2c3ccccc3Oc3ccc(Cl)cc3[C@@H]2C1
inactive: Potency [1]

CCCNC(=O)NS(=O)(=O)c1ccc(Cl)cc1
inactive: Potency [1] | Potency [2] | Potency [3] | Potency [4] | outcome [5] | outcome [6] | outcome [7] | Potency [10] | activation [11] -1.07% and -0.555% | activation [12] -1.46% and -0.938%
